The list is not random: actives were taken first. Their share in the collection is about 3.5%.
GPR151 ag = human GPR151 activation; PathHunter beta-arrestin GPR151 cells, luminescence; activation, % at 11.2 µM; hit rate 1% among 650,000; AID 1508602; in the data active = activation above about 4.9%;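 also: 0% = median of compound wells and 100% = cells with positive control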
TEAD-YAP inh = TEAD-YAP interaction inhibition; HEK-TIYL cells, TEAD-Gal4/YAP UAS-luciferase luminescence; inhibition, % at 9.12 µM; hit rate 1.4% among 640,000; AID 1259422; in the data active = inhibition above about 32%;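 also: 0% = median of test compound wells and 100% = reference inhibitor wells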
MITF primary = human MITF inhibition, primary screen; AlphaScreen MITF homodimerization, bead proximity signal; hit rate 0.91% among 650,000; inhibition, % at 2.6 µM; in the data active = inhibition above about 50%;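 also: 0% = vehicle wells with protein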
Target sequence (O75030 whole entry, looked up): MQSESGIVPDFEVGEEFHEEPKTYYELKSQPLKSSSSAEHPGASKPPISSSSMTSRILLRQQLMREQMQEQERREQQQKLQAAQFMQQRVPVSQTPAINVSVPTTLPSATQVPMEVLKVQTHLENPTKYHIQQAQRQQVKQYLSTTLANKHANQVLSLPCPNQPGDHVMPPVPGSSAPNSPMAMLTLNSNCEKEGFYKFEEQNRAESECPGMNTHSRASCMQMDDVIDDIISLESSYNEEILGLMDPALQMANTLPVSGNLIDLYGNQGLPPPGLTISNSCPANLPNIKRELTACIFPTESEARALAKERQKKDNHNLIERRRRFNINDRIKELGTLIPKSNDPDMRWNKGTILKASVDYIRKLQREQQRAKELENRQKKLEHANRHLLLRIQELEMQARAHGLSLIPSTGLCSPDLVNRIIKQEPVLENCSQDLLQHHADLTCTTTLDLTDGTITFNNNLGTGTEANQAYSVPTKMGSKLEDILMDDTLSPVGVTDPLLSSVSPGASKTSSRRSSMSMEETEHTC
FBW7 activator = human FBW7 E3 ligase activation, primary screen; Q969H0; AlphaScreen FBW7–phospho-cyclin E peptide binding, activator screen; normalized activity (activation), % at 26.1 µM; hit rate 0.13% among 650,000; in the data active = normalized activity above about 1.9%;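 also: purified mutant Fbw7 with reduced substrate affinity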
Active calls of the source: *.

SMILES | GPR151 ag | TEAD-YAP inh | MITF primary | FBW7 activator
c1cnc2ccc(Nc3nc(Nc4ccc(N5CCOCC5)cc4)c4ncn(-c5ccsc5)c4n3)cc2c1 | -2 | 38* | -1 | 0
COc1ccccc1C(=O)Nc1ccc(NC(=O)C(F)(F)F)cc1 | 3 | -10 | -11 | 0
CC1=NC(Nc2nc(C)c3cc(C)ccc3n2)=NC(C)(C)C1 | -1 | 37* | -8 | 1
NC(CSC1CCCCO1)C(=O)O (configuration not stated) | 1 | -15 | -8 | 0
Cc1ccc(NC(=O)COc2ccccc2C)c(Br)c1 | 0 | -27 | 1 | 0
COc1cc(C2C(C#N)=C(N)Oc3ccc4ccccc4c32)cc(OC)c1OC (configuration not stated) | 0 | 48* | 4 | 0
CCOC(=O)C1=C(C)NC2=C(C(=O)CC(C)(C)C2)C1c1cccc(OC)c1O (configuration not stated) | -1 | 11 | 4 | 1.9*
COc1ccc(S(=O)(=O)N(Cc2ccccc2)c2ccccc2C(=O)NC2CC2)cc1 | 0 | 47* | 4 | 2
CCOC(=O)c1sc2ncnc(NCc3ccccc3Cl)c2c1C | -1 | -3 | 10 | 0
COc1ccc(Cl)cc1C(=O)N1CCN(c2ccccc2)CC1 | -1 | 50* | 0 | 0
COc1ccccc1C(=O)Nc1ccc2c(c1)C(=O)Nc1cc(Cl)ccc1O2 | 0 | 7 | -1 | 0
COc1ccc(C(=O)Cn2nnc(-c3ccccc3NC(=O)c3ccccc3F)n2)cc1 | 0 | -1 | 6 | 0
CCC1=NN(C(=O)c2ccc(C)o2)C(O)(c2cccnc2)C1 (configuration not stated) | -3 | -68 | 8 | 0
CCOc1cc(CN2CCN(S(=O)(=O)Cc3ccccc3)CC2)ccc1OC | 1 | 13 | -8 | 0
CCC(=O)Nc1ccccc1C(=O)NC(C)(C)C | -1 | -1 | 7 | 0
CC(=O)Nc1ccc(CN2CCCC(C)C2)cc1 (configuration not stated) | 1 | -2 | 3 | 1
CCCCOC(=O)CSC1=C(C#N)C(c2ccccc2Cl)C(C#N)C(=O)N1 (configuration not stated) | 2 | -10 | 5 | 0
Cc1oc(C(=O)N2c3ccccc3CC2C)cc1S(=O)(=O)N(C)C (configuration not stated) | -4 | 49* | -3 | 0
C/C(=N\Nc1nc2ccccc2[nH]1)c1ccccc1O | 0 | -16 | 52* | -1
O=C(O)C1CCCCC1C(=O)NCc1ccccc1Cl (configuration not stated) | 0 | 9 | 11 | 0
Nc1ccc2nc(-c3ccccn3)[nH]c2c1 | -7 | -22 | 34 | -2
Cc1cc(NC(=O)CCN2CCN(C/C=C/c3ccccc3)CC2)ccc1Br | 1 | 15 | 3 | 0
O=C(Nc1nc2ccc(F)cc2s1)c1ccco1 | -5 | -8 | -8 | 0
CCOC(=O)C(CC)(CCC(=O)Nc1ccc([N+](=O)[O-])cc1)C(=O)OCC | 0 | 0 | 9 | 1
CNC(=O)c1ccc(Nc2cc(Nc3ccccc3C(=O)NC)c(C(F)(F)F)cn2)nc1 | -1 | 88* | 13 | 0
SMILES | GPR151 ag | TEAD-YAP inh | MITF primary | FBW7 activator
Cc1ccc(N2C(=O)c3ccccc3C2O)nc1 (configuration not stated) | -6 | 78* | 0 | 0
COCCNC(=O)c1cn(C[C@H]2CCCN(C(=O)CCc3cc(OC)no3)C2)nn1 | 0 | 7 | -3 | 0
CSCCC(NC(=O)c1ccccc1)C(=O)OCC(=O)Nc1sc2c(c1C#N)CCCC2 (configuration not stated) | 0 | 10 | 8 | 0
CCOC(=O)N1CCC(NC(=O)Cn2nc(CC)n3c(cc4sccc43)c2=O)CC1 | 1 | 3 | -4 | 0
O=C(Nc1ccc2c(c1)oc1ccccc12)c1cc([N+](=O)[O-])ccc1Br | 1 | 33* | 2 | 0
CCc1c(-c2ccccc2)n(CC(O)c2ccccc2)c2nc3c(c(=O)n(C)c(=O)n3C)n12 (configuration not stated) | 3 | 39* | 10 | 0
Cc1ccc(C(Nc2ccccn2)c2ccc3cccnc3c2O)s1 (configuration not stated) | 0 | 81* | 35 | 0
Cc1ccc([N+](=O)[O-])cc1S(=O)(=O)Nc1cc(SCC(=O)O)c(O)c2ccccc12 | 0 | -3 | 65* | -1
CCOC(=O)N1CCN(C(=O)CSc2nncn2C)CC1 | -1 | 13 | 1 | 0
Cc1cnc(CCNCc2ccc(OCC(O)CN(C)Cc3ccccc3)cc2)[nH]1 (configuration not stated) | 1 | 3 | 1 | 0

Bioassay records from PubChem BioAssay.
